AI-2 QS modul: Vibrio harveyi AI-2 quorum sensing modulators, primary screen, JMH597 strain, luminescence/OD600 ratio. activity change, % at 7.5 µM. actives 0.4% (n = 300,000). Vibrio harveyi JMH597 AI-2 luminescence/OD600 ratio, 9 h; active compounds read low; strain lacks LuxN and CqsS sensors; 0 = neutral-control median; in the data active means activity change below about -75%, passing the limit was not always enough;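 further: luminescence divided by OD600 gain over 9 h not by final OD600 alone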
Rin1 Abl inh: inhibitors of Rin1-Abl protein binding, primary screen, biochemical, TR-FRET; Tyrosine-protein kinase ABL1 (Homo sapiens) + Ras and Rab interactor 1 (Homo sapiens), …; inhibition, % at 7.35 µM; actives 0.4% (n = 360,000); in the data active means inhibition above about 5%, passing the limit was not always enough
ARNT TACC3 PPI: disruptors of ARNT/TACC3 protein interaction, primary screen, biochemical, AlphaScreen, single concentration | inhibition, % at 9.99 µM | actives 0.66% (n = 390,000) | AlphaScreen His-ARNT PAS-B/GST-TACC3 binding, luminescence; TACC3 fragment carries E629A point mutation | AID 623870, 2012;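 active means mean inhibition of replicates at least 50% and at least half of replicates each reaching 50%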;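 further: 0% = complete ARNT plus TACC3 wells and 100% = ARNT alone without TACC3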
HGIII-sPLA2 inh: human group III sPLA2 inhibitors, primary screen, biochemical, QFRET, BODIPY PC-A2 liposome substrate; AID 743126, 2013; inhibition, % at 12.2 µM; actives 0.56% (n = 370,000); QFRET BODIPY PC-A2 liposome hydrolysis, fluorescence;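 active means inhibition above mean plus 3 SD of compounds lying within the high and low control bounds, cut at about 19% in these data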;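 further: 0% = median of test compound wells and 100% = no enzyme DMSO wells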
Target sequence (Q9NZ20 whole entry, looked up): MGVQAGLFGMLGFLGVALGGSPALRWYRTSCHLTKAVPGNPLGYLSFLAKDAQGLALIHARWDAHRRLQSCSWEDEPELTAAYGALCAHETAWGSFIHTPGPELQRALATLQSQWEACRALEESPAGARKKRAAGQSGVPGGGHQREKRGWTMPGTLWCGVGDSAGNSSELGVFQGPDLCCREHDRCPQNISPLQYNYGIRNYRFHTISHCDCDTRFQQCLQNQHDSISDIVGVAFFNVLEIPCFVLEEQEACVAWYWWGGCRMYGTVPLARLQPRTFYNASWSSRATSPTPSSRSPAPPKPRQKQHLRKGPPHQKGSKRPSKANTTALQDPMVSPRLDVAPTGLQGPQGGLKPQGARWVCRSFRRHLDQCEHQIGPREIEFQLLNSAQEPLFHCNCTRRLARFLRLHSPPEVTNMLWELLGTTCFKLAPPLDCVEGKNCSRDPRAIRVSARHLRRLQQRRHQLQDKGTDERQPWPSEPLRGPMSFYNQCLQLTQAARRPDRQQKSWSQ
hGIII sPLA2 conf: human group III sPLA2 inhibitors, confirmation, biochemical, QFRET, triplicate | shares compounds with HGIII-sPLA2 inh | recombinant hGIII-sPLA2, BODIPY PC-A2 QFRET fluorescence | inhibition, % at 12.2 µM | actives 34% (n = 2,000) | AID 743280, 2014;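 active means mean inhibition across triplicates above the hit cutoff set in the earlier primary screen, cut at about 19% in these data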;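 further: 0% = enzyme with DMSO and 100% = DMSO wells lacking enzyme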
BODIPY interf: 535nm fluorescence optical interference, confirmation, artefact control for HGIII-sPLA2 inhibitor project, biochemical, QFRET | AID 743282, 2014 | BODIPY FL product fluorescence interference | inhibition, % at 12.2 µM | actives 8.5% (n = 2,000) | shares compounds with HGIII-sPLA2 inh;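 active means average inhibition above the solvent-only control mean plus 3 SD, cut at about 6% in these data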;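 further: 0% = DMSO with substrate plus product and 100% = DMSO with substrate alone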
BODIPY interf DR: 535nm fluorescence optical interference, dose response, artefact control for HGIII-sPLA2 inhibitor project, biochemical, QFRET | 240 tested, under 10 active | BODIPY FL product fluorescence interference, cell-free | IC50, µM | shares compounds with HGIII-sPLA2 inh | AID 743455, 2014;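 active means IC50 at or below 10 µM; inactive means IC50 above 10 µM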
Active calls of the source: *; ? = inconclusive; . = no result given. In the library only some 1.5% were active in any assay of this set; here they are far more common.

SMILES	AI-2 QS modul	Rin1 Abl inh	ARNT TACC3 PPI	HGIII-sPLA2 inh	hGIII sPLA2 conf	BODIPY interf	others
CC(C)(C)C(=O)NC(=S)Nc1sc2c(c1C#N)CCCCC2	3	0	7	22*	17	4
O=C(NC(=S)N(Cc1ccccc1)c1ccccn1)C1CCCCC1	-5	-1	-8	24*	8	-4
CC12CC3(C)CC(C)(C1)CC(C(=O)NC(=S)N1CCOCC1)(C2)C3	12	0	-10	20*	23*	-10
Cc1cc(C)n2c(nc3ccccc32)c1C(=O)NN	12	-5	.	-6	.	.
CCCC(=O)NC(c1ccc(OC)cc1)c1ccc2cccnc2c1O (stereo not drawn)	?	3	20	24*	15	-9
C[C@H](CO)N1C[C@H](C)[C@@H](CN(C)S(=O)(=O)c2ccccc2)Oc2ncc(Br)cc2C1=O	.	.	-20	.	.	.
Cc1ccccc1/C=N/n1c(-c2cc(-c3ccccc3)n[nH]2)n[nH]c1=S	2	0	-8	26*	-70	6
CC(=O)c1ccc(N(CC(=O)NC2CCCC2)C(=O)c2ccc(C)s2)cc1	7	1	-2	2	.	.
CCNC(=O)C[C@H]1C=C[C@@H](NC(=O)C2CCC2)[C@H](CO)O1	.	.	-5	.	.	.
COc1ccccc1N1CCN(c2ccc([N+](=O)[O-])cc2Cl)CC1	0	5	23	20*	12	-9
O=S1(=O)CCS(=O)(=O)C1c1ccccc1	29	1	-5	20*	-2	-5
O=C(C[C@H]1C=C[C@H](NC(=O)CC2CC2)[C@@H](CO)O1)NCC(F)(F)F	.	.	0	.	.	.
COCC#Cc1cnc2c(c1)C(=O)N([C@@H](C)CO)C[C@@H](C)[C@H](CN(C)C(C)=O)O2	.	.	4	.	.	.
Clc1ccc(-c2csc(N3CCCCCC3)n2)cc1	6	-3	0	23*	27*	6.7*
FC(F)(F)c1cccc(NC(=S)NNC(=S)Nc2cccc(C(F)(F)F)c2)c1	32	.	.	.	.	.
O=C(Nc1ccccc1Oc1ccccc1)c1cc([N+](=O)[O-])ccc1Cl	-12	-1	-1	23*	14	-5
CNc1nc(Cl)nc(NC(C)(C)C)n1	-9	-2	-10	1	.	.
COc1ccc2c(c1)cc(C(=O)N/N=C/c1c(O)c(C(=O)O)cc3ccccc13)n2C	23	-3	-28	19*	17	2
C/C(=N/NC(=O)c1ccco1)c1ccc(NC(=O)c2ccc(F)cc2)cc1	-3	-1	-11	23*	10	-8
CCOc1ccc(C(=O)NC(=S)Nc2ccc(NC(=O)c3ccco3)cc2)cc1[N+](=O)[O-]	19	1	-1	2	.	.
C[C@@H]1CN([C@H](C)CO)C(=O)Cc2cc(NC(=O)Cc3ccccc3)ccc2O[C@H]1CN(C)C(=O)Nc1cccc2ccccc12	.	.	29	.	.	.
O=C(NCc1ccccc1)[C@H]1CCCN1C(=O)[C@H]1CCCN1C(=O)c1ccccc1	.	.	.	16	.	.
N#Cc1cn(Cc2ccccc2)c(=O)[nH]c1=O	19	1	-1	-2	.	.
COc1cccc2sc(NNC(=O)COc3ccccc3)nc12	6	1	-3	23*	16	-3
COC(=O)c1ccc(NC(=O)CNCc2ccncc2)cc1	-1	1	-2	21*	3	-5
SMILES	AI-2 QS modul	Rin1 Abl inh	ARNT TACC3 PPI	HGIII-sPLA2 inh	hGIII sPLA2 conf	BODIPY interf	others
CN1CCCCN2[C@@H](CO)[C@H](c3ccc(Br)cc3)[C@@H]2C1	.	.	-10	.	.	.
CN(C1=C(NC(=O)c2ccc(Cl)cc2)C(=O)c2ccccc2C1=O)c1ccccc1	26	-3	.	44*	49*	7.6*
O=C(C[C@@H]1C[C@@H]2c3cc(NC(=O)c4ccc5c(c4)OCO5)ccc3O[C@@H]2[C@H](CO)O1)NCc1cccnc1	.	.	-1	.	.	.
Cc1cccc(OCCNc2cc(N3CCOCC3)ccc2[N+](=O)[O-])c1	10	-4	0	19*	-2	-16
O=C(C[C@H]1C[C@@H]2c3cc(NC(=O)c4ccc5c(c4)OCO5)ccc3O[C@@H]2[C@H](CO)O1)NC1CCCCC1	.	.	7	.	.	.
C[C@@H]1CCCCO[C@@H](CN(C)Cc2ccc(C(=O)O)cc2)[C@H](C)CN([C@H](C)CO)C(=O)c2cc(NS(=O)(=O)c3cn(C)cn3)ccc2O1	.	.	-1	.	.	.
c1ccc2[nH]c(SCc3cn4cccnc4n3)nc2c1	27	3	-1	23*	-4	-7
COC(=O)c1ccc(CSc2nnc(-c3ccncc3)o2)cc1	13	1	41	-1	.	.
CCCN1C[C@H](C)[C@H](OC)CN(C)C(=O)c2cc(NC(=O)c3ccno3)ccc2OC[C@@H]1C	.	.	-12	.	.	.
O=c1oc2ccccc2c(N2CCCC2)c1[N+](=O)[O-]	26	0	-3	12	.	.
C[C@@H]1CCCCO[C@@H](CN(C)S(=O)(=O)c2cn(C)cn2)[C@H](C)CN([C@H](C)CO)C(=O)c2cc(NC(=O)c3ccccc3)ccc2O1	.	.	-8	.	.	.
CC(C)N(C(C)C)S(=O)(=O)c1ccc(NN)nc1	10	-2	-3	-10	.	.
CCCN(CCC)C(=O)c1oc2ccccc2c1NC(=O)Cc1cccc(OC)c1	25	3	1	20*	-2	-19
COc1ccc(NC(=S)NC2CC3CCC2C3)c(OC)c1 (stereo not drawn)	1	1	6	21*	20*	-1
C=CCn1c(-c2ccco2)n[nH]c1=S	26	-2	-6	21*	8	-4
Cc1ccc(S(=O)(=O)N[C@@H]2CCCN(Cc3cccc(OCCO)c3)C2)cc1	.	.	1	.	.	.
O=C(N/N=C/c1ccco1)c1cnccn1	28	2	14	-11	.	.
O=C(C[C@@H]1C[C@H]2c3cc(NC(=O)C4CCC4)ccc3O[C@H]2[C@H](CO)O1)NC1CCCCC1	.	.	4	.	.	.
Cc1ccc(/C=N/n2c(C3CCCCC3)n[nH]c2=S)s1	-15	2	-4	22*	16	2
Nc1cc(N)c2c(c1)C(=O)c1ccccc1-2	.	-12	12	20*	38*	4	BODIPY interf DR=>122
Cc1ccc(C)c(NC(=O)c2ncn[nH]2)c1	11	-1	-1	-4	.	.
Cc1[nH]c2ccccc2c1/C=N/NC(N)=S	13	0	22	21*	17	1
CC(C)(C)c1ccc(OCCCC(=O)NNC(=O)c2ccccc2O)cc1	36	-3	0	18	.	.
